# Screening data from PubChem BioAssay.
# An excerpt weighted towards active compounds, which were near 19% of everything screened.
# DT40 TDP1 no CPT: qHTS for Inhibitors of human tyrosyl-DNA phosphodiesterase 1 (TDP1): qHTS in cells in absence of CPT. DT40 Tdp1-/- hTDP1 cells, no CPT, ATP luminescence, 48 h. Potency, µM (top dose mostly 46.2 µM), for inactives: at the highest dose activity change, negative = growth inhibition, actives largely listed as inhibitors. 420,000 compounds, 15% hits. AID 686978, 2013; note: potency is the fitted concentration of half-maximal effect; nearly all actives have a fitted effect of over 55% in size
#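 Compound effects on proliferation are scored in DT40 Tdp1-/-;hTDP1 cells in the absence of CPT. ATP levels (CellTiter-Glo luminescence) are recorded after a ≥48 hr, 37 °C incubation.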
# IL1B secr inh: inhibitors of inflammasome signaling (IL-1 beta secretion); THP-1 LPS/ATP IL-1B secretion, AlphaLISA, 16 h; stronger effect = lower value; activity change, % at 57.5 µM; 360,000 compounds, 4.7% hits; in the data active = activity change below about -50%; inconclusive = mostly about -30% to -49%
#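 Secreted IL-1B measured by AlphaLISA bead assay after 16 h compound exposure of THP-1 cells; compounds (final up to 57.5 uM) added 1 h before LPS (250 ng/mL) and ATP (1.25 mM) stimulation; lower signal means less secretion.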
# DT40 TDP1 CPT: growth inhibition of DT40 Tdp1-/-;hTDP1 cells with camptothecin (screen for TDP1 inhibitors); chicken DT40 Tdp1-/-;hTDP1 cells + 20 nM CPT, ATP luminescence, 48 h; Potency, µM (titrated, usually from 46.2 µM), for inactives: at the highest dose activity change, negative = growth inhibition, usual class: inhibitors; 420,000 compounds, 12% hits; AID 686979; note: potency is the fitted concentration of half-maximal effect; nearly all actives have a fitted effect of over 55% in size
#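 Chicken DT40 Tdp1-/- cells complemented with human TDP1, 400 cells/well, exposed to compounds plus 20 nM camptothecin for at least 48 h at 37 C; viability read as ATP content by CellTiter-Glo luminescence.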
# HT1080NT lethal: kills 2HG-producing HT-1080-NT fibrosarcoma cells. HT-1080-NT fibrosarcoma viability, CellTiter-Glo ATP luminescence, 48 h. Potency, µM (titrated, usually from 46.1 µM), inactives show at the top dose activity, negative = less viability, most hits filed as cytotoxic. 360,000 compounds, 1.6% hits;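 note: NT is the 2HG producing partner of a matched IDH1 knockdown line; potency is the fitted concentration of half-maximal effect; 0% = DMSO-treated cells and -100% = media-only wells without cells; nearly all actives have a fitted effect of over 55% in size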
#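 Compounds were tested in concentration-response format on HT-1080-NT cells for 48 hours at 37 degrees C. Cell viability came from CellTiter-Glo luminescence; curves were classified by r2, response magnitude and activity.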
# HT1080 IDH1KD tx: toxicity to HT-1080 IDH1 knockdown cells (counter line); HT-1080 IDH1 knockdown viability, ATP luminescence, 48 h; 360,000 compounds, 2% hits; Potency, µM (top dose mostly 46.1 µM), without a hit: at the top dose activity, negative = toxicity, usual class: cytotoxic;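 note: potency is the fitted concentration of half-maximal effect; 0% = DMSO wells and -100% = cell-free medium wells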
#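 CellTiter-Glo luminescence after 48 h compound exposure at 37 degrees C of IDH1-knockdown HT-1080 cells in 5% FBS RPMI. %Activity scaled between DMSO wells and cell-free media wells, with curves fitted and assigned curve classes.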
# * marks the source's active call; other numbers are inactive results; i = inactive; ? = inconclusive; · = no result given; ! = a repeat was not active; [ ] = remark or other dose. Unless noted, calls come from the whole dose curve; as a rule, active = well fitted curve in the direction sought with a large enough effect; inconclusive = small, poorly fitted or top-dose-only effect, or another doubt; inactive = no such curve, though single readings can be large; an effect the other way counts as inactive or inconclusive. Unless noted, % is set by controls: 0 for no effect and ±100 for the full control effect.
SMILES,DT40 TDP1 no CPT,IL1B secr inh,DT40 TDP1 CPT,HT1080NT lethal,HT1080 IDH1KD tx
Cc1cc2nc(-c3ccccc3Br)n(/C=C(\c3ccccc3)n3c(=O)[nH]c4ccccc43)c2cc1C,23µM*,-1,16µM*,-9%,-15%
COc1ccc(-c2ccc(C(C)=O)cc2)cc1[C@H]1[C@@H]2C=CCC[C@@]2(C)C(=O)N1Cc1ccccc1,-83%,?,?,?,-11%
CCCCOCCCNC(=O)C[C@@H]1C[C@@]2(C(=O)OCC)CCC=C2N(Cc2ccc3c(c2)OCO3)C1=O,16µM*,-9,21µM*,-15%,0%
Cc1cccc(CNC(=O)CN2C(=O)CSc3c2c(C)nn3-c2ccccc2)c1,-23%,·,?,·,·
Cc1ccc(C)c(C(=O)COc2ccc(C)nc2[N+](=O)[O-])c1,15µM*,42,7.3µM*,?,?
Cc1cccc(C(=O)Oc2c(Br)cc(Br)cc2/C=N/NC(=O)c2ccncc2)c1,-13%,11,3%,12%,15%
COc1ccc(-c2cc(OC)c3c(C)oc(C)c3c(=O)c2)cc1OC,?,?,?,-15%,-21%
NC(=O)c1nc(N2CCOCC2)nc(N2CCOCC2)n1,14µM*,-8,14µM*,-4%,-3%
Cc1cccc(-c2ccc3c(c2)C2CC3CCN2Cc2ccc3c(c2)OCO3)c1 (configuration not stated),?,46,?,-28%,?
CN(Cc1ccccc1)C(=O)C1CCCN(Cc2cccc(Cl)c2)C1 (configuration not stated),23µM*!,37,?,?,?
CCOC(=O)c1cnc(-n2nc(C)cc2C)nc1N(CC)CC,16µM*,-5,23µM*,?,1.6µM*
Cc1cc(NC(=O)C2CCCN(S(=O)(=O)c3ccc(Br)s3)C2)ccc1Br (configuration not stated),13µM*,·,?,·,·
CCC(=O)N1COC[C@@H]1Cc1ccccc1,-11%,3,0%,4%,-4%
Cc1ccc(C(c2nnnn2CC2CCCO2)N2CCN(c3cccc(C)c3C)CC2)cc1 (configuration not stated),23µM*,-26,?,-15%,-18%
COc1cc(CC(=O)OCC(=O)Nc2sccc2C(N)=O)cc(OC)c1OC,16µM*,30,29µM*,0%,-28%
CCc1ccc(N(C(=O)CCC(=O)Nc2cc(C)on2)C(C(=O)NC(C)(C)C)c2ccc(OC)cc2)cc1 (configuration not stated),21µM*,17,?,-20%,-23%
NC(=O)C1(N2CCCCC2)CCN(C(=S)Nc2ccc(F)c(Cl)c2)CC1,5%,-12,15%,1%,6%
COc1ccc(CCn2c(-c3cc([N+](=O)[O-])cc([N+](=O)[O-])c3)nc3nc4ccccc4nc32)cc1,?,14,?,12%,22%
O=C(CSc1ccc(-c2cccs2)nn1)Nc1ccccc1,21µM*,-15,13µM*!,-12%,-6%
C/C(=N\NC(=O)c1ccc(O)cc1)c1cccc(NC(=O)c2ccccc2C)c1,23µM*,-7,?,1%,-7%
CCC(C(=O)OCC(=O)Nc1ccc2[nH]c(=O)[nH]c2c1)c1ccccc1 (configuration not stated),-3%,-3,5%,-3%,-10%
COc1ccccc1N(CC(=O)NC1CCCC1)C(=O)c1csnn1,?,5,2%,15%,21%
CN(CCC(=O)Nc1ccc(Br)cc1)Cc1ccccc1,?,-62*,?,?,-5%
CC(C)(C)c1ccc(NC(=O)c2ccsc2)cc1,23µM*,?,?,-26%,?
Cc1onc(-c2ccccc2)c1C(=O)N1CCCC1,0%,-2,2%,22%,3%
COC(=O)c1ccc2c(=O)[nH]c(COC(=O)c3c(-c4ccccc4Cl)noc3C)nc2c1,-20%,24,-15%,-2%,-4%
Cc1c(C(=O)N2CC3CCC2C3)sc2ncnc(NCc3ccco3)c12 (configuration not stated),-27%,·,7%,·,·
